Key:
Assay in all cases: log2 ratio of Biotin-Ahx-Ub-VS probe labelling (fragment/DMSO); higher = less target engagement (more negative = stronger competition), active = hit call of the paper (q ≤ 0.05, log2 ratio ≤ -1)
Conditions in all cases: compound concentration: 200 uM; treatment time: 3 h
USP34 = USP34 (UniProt Q70CQ2)
Summary of the method: (§1)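 Average log2 ratios of fragment over vehicle were obtained by unpaired t-test from global-median-normalised Spectronaut label-free quantities. Proteins with ≥2 unique peptides were included. HEK293T lysate (495 µg per sample) was treated in triplicate with fragment at 200 µM or vehicle for 3 h, then with Biotin-Ahx-Ub-VS at 0.5 µM final for 1 h, and labelled DUBs were NeutrAvidin-enriched and run by diaPASEF LC-MS/MS.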

USP36 = target: T1, USP36 (UniProt Q9P275)
T1 sequence (whole entry): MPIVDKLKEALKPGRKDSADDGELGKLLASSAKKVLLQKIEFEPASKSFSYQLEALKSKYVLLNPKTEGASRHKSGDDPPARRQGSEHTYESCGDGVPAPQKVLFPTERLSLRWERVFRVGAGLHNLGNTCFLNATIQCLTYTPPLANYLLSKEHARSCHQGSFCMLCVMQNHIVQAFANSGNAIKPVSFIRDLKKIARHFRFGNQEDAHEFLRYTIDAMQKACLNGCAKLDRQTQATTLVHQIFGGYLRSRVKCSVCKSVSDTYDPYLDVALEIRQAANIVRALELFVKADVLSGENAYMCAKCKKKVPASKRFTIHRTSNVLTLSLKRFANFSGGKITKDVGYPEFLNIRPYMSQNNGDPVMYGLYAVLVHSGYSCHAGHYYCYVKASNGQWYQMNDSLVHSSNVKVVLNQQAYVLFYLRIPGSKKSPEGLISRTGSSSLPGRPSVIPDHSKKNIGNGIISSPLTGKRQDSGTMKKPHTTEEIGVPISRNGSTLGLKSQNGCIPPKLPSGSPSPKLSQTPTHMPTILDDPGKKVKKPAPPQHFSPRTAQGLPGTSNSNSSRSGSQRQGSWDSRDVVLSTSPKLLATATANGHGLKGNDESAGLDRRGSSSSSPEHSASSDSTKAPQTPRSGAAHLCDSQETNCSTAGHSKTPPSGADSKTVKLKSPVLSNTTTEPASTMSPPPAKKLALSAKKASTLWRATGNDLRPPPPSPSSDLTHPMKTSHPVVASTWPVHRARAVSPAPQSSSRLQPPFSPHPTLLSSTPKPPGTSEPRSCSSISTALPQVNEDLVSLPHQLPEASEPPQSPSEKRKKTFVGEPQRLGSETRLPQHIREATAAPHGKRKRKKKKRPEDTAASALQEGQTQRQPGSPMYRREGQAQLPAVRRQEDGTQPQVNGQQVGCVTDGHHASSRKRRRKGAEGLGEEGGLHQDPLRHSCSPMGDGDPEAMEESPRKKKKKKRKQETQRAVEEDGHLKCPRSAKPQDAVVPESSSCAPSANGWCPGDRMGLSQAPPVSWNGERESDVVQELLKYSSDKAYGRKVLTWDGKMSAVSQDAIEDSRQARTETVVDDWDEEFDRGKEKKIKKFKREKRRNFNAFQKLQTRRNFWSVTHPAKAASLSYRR
Summary of the method: as §1

USP38 = target: T2, USP38 (UniProt Q8NB14)
T2 sequence (whole entry): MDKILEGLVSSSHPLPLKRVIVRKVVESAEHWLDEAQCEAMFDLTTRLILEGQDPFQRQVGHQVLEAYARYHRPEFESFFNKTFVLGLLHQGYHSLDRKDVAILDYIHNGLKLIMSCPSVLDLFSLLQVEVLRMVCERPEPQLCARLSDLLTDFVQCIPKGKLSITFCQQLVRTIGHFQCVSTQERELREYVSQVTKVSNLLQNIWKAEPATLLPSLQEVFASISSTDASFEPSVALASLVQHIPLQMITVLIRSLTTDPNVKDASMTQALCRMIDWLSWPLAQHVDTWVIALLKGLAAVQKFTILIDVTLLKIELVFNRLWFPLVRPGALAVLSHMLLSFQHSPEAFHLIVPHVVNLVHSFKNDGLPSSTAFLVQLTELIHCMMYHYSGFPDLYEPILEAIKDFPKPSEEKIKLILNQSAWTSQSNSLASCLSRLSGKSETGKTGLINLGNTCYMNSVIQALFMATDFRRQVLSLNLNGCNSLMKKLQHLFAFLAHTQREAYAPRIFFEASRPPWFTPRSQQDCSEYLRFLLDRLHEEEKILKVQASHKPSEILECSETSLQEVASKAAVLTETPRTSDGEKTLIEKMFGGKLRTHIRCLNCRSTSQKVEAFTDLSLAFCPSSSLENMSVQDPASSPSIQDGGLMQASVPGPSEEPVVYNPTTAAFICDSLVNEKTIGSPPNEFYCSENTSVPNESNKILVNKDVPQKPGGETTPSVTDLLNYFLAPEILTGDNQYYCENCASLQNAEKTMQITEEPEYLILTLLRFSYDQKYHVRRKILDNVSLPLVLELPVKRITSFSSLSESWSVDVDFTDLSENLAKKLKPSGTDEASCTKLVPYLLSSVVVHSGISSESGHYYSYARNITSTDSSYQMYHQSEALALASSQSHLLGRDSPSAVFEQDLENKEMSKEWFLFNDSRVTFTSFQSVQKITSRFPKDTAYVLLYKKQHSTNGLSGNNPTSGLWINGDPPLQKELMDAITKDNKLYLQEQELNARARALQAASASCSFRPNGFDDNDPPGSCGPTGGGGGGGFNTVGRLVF
Summary of the method: as §1

USP39 = target: T3, USP39 (UniProt Q53GS9)
T3 sequence (whole entry): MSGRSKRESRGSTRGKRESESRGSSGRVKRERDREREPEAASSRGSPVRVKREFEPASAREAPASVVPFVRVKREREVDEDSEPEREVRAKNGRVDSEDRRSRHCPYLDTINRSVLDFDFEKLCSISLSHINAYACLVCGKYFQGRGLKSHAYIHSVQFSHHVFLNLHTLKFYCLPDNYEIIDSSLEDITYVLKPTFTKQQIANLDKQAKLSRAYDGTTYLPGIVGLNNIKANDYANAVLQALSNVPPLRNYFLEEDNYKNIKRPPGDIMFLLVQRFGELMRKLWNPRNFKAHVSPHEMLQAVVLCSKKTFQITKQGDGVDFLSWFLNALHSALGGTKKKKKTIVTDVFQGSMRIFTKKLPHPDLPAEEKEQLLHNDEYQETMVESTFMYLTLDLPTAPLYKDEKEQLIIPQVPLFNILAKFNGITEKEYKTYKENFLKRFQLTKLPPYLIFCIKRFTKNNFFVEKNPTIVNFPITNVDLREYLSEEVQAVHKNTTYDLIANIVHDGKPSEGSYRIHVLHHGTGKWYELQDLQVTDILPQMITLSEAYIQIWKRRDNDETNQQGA
Summary of the method: as §1

USP4 = target: T4, USP4 (UniProt Q13107)
T4 sequence (whole entry): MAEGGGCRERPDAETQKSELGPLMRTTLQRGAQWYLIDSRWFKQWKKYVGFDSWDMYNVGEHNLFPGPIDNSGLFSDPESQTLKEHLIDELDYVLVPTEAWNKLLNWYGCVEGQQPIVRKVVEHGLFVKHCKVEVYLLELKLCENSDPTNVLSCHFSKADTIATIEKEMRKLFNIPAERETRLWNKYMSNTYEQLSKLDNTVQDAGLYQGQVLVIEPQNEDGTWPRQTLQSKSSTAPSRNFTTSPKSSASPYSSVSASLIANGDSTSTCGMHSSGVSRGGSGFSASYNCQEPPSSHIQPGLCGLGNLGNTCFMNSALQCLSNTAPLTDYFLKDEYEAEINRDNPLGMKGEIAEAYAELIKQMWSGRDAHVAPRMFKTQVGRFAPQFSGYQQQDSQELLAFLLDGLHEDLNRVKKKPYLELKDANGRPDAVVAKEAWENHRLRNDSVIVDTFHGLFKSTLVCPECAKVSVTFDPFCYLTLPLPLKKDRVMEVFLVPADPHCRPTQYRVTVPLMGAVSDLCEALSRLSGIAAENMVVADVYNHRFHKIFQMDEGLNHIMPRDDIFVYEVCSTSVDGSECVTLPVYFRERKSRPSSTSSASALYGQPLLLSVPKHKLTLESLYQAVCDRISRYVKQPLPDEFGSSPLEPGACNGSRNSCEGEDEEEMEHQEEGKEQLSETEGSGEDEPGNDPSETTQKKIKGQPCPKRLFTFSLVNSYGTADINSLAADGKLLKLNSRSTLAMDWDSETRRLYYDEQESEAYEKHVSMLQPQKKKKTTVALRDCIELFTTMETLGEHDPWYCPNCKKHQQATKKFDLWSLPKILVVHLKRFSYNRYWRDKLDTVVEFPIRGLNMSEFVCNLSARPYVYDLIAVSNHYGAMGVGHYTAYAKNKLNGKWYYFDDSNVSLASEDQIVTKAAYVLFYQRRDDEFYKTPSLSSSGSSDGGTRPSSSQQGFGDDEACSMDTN
Summary of the method: as §1

Measured: log2 ratio of Biotin-Ahx-Ub-VS probe labelling

Chain of USP34 (Q70CQ2 whole entry, the tested form may be a part): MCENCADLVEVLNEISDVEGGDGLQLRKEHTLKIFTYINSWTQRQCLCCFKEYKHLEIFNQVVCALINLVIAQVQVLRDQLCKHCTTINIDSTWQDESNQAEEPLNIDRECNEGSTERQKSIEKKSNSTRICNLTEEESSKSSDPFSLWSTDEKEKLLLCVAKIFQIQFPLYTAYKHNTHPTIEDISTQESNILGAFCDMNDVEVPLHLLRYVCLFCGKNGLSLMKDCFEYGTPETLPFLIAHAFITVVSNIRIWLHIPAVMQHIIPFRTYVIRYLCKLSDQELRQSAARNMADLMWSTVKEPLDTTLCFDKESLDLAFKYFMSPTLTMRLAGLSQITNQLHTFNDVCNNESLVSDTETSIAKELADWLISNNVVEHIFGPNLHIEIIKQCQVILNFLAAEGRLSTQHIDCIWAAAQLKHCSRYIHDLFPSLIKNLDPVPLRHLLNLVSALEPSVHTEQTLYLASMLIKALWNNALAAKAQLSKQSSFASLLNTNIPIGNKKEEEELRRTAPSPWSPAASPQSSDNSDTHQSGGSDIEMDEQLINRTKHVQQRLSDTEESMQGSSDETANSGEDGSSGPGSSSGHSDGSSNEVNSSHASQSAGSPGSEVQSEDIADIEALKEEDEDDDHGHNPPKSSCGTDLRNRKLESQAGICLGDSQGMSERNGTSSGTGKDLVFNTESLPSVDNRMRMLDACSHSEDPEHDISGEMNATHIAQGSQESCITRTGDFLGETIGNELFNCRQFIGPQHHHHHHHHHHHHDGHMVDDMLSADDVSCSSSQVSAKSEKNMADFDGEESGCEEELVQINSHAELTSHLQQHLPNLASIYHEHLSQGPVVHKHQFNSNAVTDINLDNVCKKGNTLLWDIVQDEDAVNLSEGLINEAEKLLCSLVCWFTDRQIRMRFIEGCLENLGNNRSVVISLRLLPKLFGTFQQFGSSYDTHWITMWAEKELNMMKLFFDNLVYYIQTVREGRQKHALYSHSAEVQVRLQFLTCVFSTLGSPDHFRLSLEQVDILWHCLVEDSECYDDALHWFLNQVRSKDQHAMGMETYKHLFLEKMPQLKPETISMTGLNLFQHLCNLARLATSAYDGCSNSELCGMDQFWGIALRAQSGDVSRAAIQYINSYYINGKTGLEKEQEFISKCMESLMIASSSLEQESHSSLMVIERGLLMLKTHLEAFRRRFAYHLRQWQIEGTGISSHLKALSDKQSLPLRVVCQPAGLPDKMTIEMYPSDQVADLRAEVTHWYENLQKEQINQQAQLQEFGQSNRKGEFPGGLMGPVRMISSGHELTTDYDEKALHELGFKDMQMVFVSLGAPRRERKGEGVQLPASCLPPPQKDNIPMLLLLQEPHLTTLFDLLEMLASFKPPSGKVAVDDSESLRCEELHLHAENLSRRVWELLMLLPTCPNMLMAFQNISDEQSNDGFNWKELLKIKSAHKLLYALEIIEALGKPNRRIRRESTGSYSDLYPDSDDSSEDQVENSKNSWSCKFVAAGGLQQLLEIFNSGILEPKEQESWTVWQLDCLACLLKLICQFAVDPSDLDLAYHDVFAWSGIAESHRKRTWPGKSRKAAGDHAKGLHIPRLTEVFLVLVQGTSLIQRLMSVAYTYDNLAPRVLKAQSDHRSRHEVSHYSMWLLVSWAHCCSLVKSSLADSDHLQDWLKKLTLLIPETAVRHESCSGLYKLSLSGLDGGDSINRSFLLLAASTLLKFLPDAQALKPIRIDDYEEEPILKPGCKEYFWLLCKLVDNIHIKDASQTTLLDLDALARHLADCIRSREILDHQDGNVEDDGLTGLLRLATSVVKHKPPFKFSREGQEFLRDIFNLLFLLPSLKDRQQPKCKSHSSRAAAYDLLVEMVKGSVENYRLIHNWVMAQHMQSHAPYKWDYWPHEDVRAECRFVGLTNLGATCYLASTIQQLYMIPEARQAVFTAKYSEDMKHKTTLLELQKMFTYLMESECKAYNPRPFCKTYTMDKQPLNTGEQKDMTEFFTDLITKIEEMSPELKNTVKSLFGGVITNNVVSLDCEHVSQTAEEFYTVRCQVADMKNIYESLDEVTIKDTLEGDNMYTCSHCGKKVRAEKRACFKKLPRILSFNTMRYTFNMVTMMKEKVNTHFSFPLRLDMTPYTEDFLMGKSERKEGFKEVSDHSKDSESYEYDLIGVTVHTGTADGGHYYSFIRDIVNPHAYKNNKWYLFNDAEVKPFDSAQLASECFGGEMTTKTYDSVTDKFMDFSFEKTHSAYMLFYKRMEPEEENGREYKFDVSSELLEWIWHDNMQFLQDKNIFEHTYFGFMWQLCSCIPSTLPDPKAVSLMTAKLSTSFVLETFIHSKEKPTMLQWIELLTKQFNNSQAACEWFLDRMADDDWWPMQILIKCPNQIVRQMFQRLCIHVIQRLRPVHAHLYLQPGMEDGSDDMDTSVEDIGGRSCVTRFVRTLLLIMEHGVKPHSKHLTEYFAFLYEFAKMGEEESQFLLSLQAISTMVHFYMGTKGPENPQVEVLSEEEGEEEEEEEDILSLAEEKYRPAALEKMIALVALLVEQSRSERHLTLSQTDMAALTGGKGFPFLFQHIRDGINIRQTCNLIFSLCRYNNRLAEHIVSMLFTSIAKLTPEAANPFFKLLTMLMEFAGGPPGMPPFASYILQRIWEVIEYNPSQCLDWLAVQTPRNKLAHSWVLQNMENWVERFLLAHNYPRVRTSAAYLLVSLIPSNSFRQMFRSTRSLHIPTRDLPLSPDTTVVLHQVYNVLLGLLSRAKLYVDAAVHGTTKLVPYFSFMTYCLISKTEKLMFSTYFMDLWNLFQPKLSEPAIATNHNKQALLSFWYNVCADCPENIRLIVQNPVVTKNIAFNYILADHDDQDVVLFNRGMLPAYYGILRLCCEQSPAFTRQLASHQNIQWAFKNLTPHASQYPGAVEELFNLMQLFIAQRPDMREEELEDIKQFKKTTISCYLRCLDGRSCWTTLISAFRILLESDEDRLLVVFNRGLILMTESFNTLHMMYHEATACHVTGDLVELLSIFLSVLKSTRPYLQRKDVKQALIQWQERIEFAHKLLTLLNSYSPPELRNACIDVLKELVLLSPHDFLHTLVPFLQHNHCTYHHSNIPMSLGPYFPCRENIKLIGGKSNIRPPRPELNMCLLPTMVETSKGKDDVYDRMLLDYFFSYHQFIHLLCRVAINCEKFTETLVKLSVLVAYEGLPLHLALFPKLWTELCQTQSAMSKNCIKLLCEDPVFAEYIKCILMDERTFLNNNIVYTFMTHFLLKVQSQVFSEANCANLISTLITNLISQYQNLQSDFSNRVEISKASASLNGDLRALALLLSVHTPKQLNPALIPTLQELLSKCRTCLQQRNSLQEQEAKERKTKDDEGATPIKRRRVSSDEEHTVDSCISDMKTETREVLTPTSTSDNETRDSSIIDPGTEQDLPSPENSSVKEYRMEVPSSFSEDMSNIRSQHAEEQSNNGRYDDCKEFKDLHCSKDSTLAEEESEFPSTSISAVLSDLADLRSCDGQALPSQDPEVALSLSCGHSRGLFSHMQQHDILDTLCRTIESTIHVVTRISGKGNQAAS

Cc1ccc(C)c(Oc2ccc(CNC(=O)CCl)cn2)c1.Cl
inactive: USP34 -0.224 | USP36 -0.158 | USP38 -0.222 | USP39 0.00552 | USP4 -0.39

Reference: the supplement of paper PMC11732987, “Enantioselective OTUD7B fragment discovery through chemoproteomics screening and high-throughput optimisation” (Communications Chemistry, 2025)
